DAX1 inh-1 – DAX1 (NR0B1) inhibitors on StAR promoter, primary screen, cell-based, luminescence, SF-1 (NR5A1), full-length DAX-1; inhibition, % at 6.8 µM; AID 652010, 2013; HEK293T StAR-luciferase reporter, SF-1/DAX-1 repression relief; actives 1.1% (n = 370,000);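 active means inhibition above the mean over all tested compounds plus 3 SD, cut at about 3.6% in these data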;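 further: 0% = DAX-1 cells with DMSO and 100% = cells lacking DAX-1 with DMSO; higher inhibition means more luminescence from relief of DAX-1 repression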
hgDAF-12 ag – H. glycines DAF-12 receptor agonists, primary screen, cell-based, luminescence, HEK293, GAL4 fusion, UAS-luciferase; Nuclear hormone receptor DAF-12 (Heterodera glycines), GAL4 fusion; HEK293 GAL4-hgDAF12 UAS-luciferase reporter, agonist luminescence; normalized to butyrate control; activation, % at 6.8 µM; actives 1.8% (n = 370,000); AID 687014, 2013;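 active means activation above a cutoff set at the mean of all screened compounds plus 3 SD, cut at about 10% in these data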;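 further: 0% = DMSO wells and 100% = sodium butyrate wells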
AHR act – AHR activators, primary screen, cell-based, luminescence, luciferase reporter, human | Aryl hydrocarbon receptor (Homo sapiens), P35869 | AHR-responsive luciferase reporter cells | activation, % at 5 µM | actives 2.5% (n = 320,000) | AID 2796, 2010; in the data active means activation above about 47%;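 further: 0% = vehicle wells and 100% = reference agonist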
Target sequence (P35869 whole entry, looked up): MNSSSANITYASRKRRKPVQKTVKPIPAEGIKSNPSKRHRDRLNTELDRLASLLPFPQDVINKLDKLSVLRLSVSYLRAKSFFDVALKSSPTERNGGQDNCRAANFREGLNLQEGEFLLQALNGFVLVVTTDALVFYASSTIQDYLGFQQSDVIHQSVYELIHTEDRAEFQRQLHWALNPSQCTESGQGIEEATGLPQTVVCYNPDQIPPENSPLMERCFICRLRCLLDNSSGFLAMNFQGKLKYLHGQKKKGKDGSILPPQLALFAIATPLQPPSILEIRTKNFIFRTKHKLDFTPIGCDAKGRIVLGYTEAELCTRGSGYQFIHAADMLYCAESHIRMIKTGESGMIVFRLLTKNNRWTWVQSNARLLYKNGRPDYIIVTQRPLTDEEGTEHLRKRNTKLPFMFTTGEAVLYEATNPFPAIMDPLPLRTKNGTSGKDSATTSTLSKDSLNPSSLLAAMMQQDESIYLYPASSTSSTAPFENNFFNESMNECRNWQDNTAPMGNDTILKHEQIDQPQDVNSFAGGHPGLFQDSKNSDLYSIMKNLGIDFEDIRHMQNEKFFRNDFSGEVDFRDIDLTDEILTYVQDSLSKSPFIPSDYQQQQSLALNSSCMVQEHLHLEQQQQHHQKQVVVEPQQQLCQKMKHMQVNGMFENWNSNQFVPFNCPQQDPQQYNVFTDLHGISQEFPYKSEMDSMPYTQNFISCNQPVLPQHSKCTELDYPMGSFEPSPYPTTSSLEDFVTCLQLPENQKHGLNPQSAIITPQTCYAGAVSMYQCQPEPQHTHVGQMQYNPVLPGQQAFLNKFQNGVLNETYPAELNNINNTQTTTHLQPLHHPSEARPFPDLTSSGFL
ssDAF12 agonist – S. stercoralis DAF-12 nuclear receptor activators, primary screen, cell-based, luminescence, HEK293, GRIP1 co-expression, lit1-tk-luc; Nuclear hormone receptor DAF-12 (Strongyloides stercoralis); HEK293 ssDAF-12/GRIP1 lit1-tk-luc reporter; % of 3 µM dafachronic acid response; activation, % at 6.8 µM; actives 1% (n = 370,000); AID 652126, 2013;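 active means activation above the mean over all tested compounds plus 3 SD, cut at about 0.9% in these data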;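 further: 0% = DMSO-only wells and 100% = 3 µM delta7-dafachronic acid wells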
hcDAF12 agonist – H. contortus DAF-12 nuclear receptor activators, primary screen, cell-based, luminescence, HEK293, lit1-tk-luc reporter. activation, % at 6.8 µM. AID 652067, 2013. actives 1.4% (n = 370,000). HEK293 hcDAF-12 lit1-tk-luc reporter; 0% DMSO, 100% Δ7-dafachronic acid;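 active means activation above the mean of all tested compounds plus 3 SD, cut at about 5.5% in these data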;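 further: 100% = response to 3 µM Δ7-dafachronic acid high control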
DAX1 inh-2 – DAX1 (NR0B1) inhibitors, primary screen, cell-based, HEK293, Gal4-DAX1, luciferase luminescence; Nuclear receptor subfamily 0 group B member 1 (Homo sapiens), P51843; HEK293 Gal4-DAX1 luciferase reporter; inhibition, % at 6.75 µM; actives 0.99% (n = 340,000); AID 504766, 2011;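 active means inhibition above the mean over all tested compounds plus 3 SD, cut at about 4.2% in these data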;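 further: 0% = DAX1-transfected cells with DMSO and 100% = empty-vector control cells with DMSO; inhibition shows as a rise in luminescence from relieved DAX1 repression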
DAX1 conf – DAX1 (NR0B1) inhibitors relieving SF-1 repression, confirmation, cell-based, luminescence, HEK293T, full-length DAX-1, SF-1 activated StAR promoter; shares compounds with DAX1 inh-1; HEK293T StAR-promoter luciferase reporter, SF-1/DAX-1 repression; inhibition, % at 6.8 µM; actives 87% (n = 2,400); AID 652134, 2013;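 active means inhibition above the average of every tested compound plus 3 SD, cut at about 3.8% in these data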;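 further: 0% = DAX-1 cells with DMSO and 100% = no DAX-1 control cells with DMSO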
SF1 mutant ctr – StAR reporter signal changes without DAX1, counter-screen for DAX1 inhibitor project, cell-based, luminescence, AF-2 mutant SF-1, transactivation; inhibition, % at 6.8 µM; shares compounds with DAX1 inh-1; actives 78% (n = 2,400); HEK293 StAR-luciferase, SF-1 AF2 mutant;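 active means inhibition above the mean of all tested compounds plus 3 SD, cut at about 3% in these data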;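 further: 0% = DAX-1 transfected cells with DMSO and 100% = cells without DAX-1 with DMSO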
* hit, by the source's call; x = no result shown. Sampled rows, rich in hits. Any-hit rate of the full collection: about 5.7%.

SMILES | DAX1 inh-1 | hgDAF-12 ag | AHR act | ssDAF12 agonist | hcDAF12 agonist | DAX1 inh-2 | DAX1 conf | SF1 mutant ctr
COc1cc(C)ccc1OCc1cc(C(=O)NCc2ccncc2)no1 | 4.7* | 10.5* | 14.5 | 0.4 | 1.8 | 1.2 | 5.3* | 3.0*
CCCc1ccc2oc(C(=O)NCc3nnc(C)o3)c(C)c2c1 | 5.1* | 11.7* | x | -0.4 | 6.2* | 0.5 | 7.3* | 5.1*
Cc1cc(NC(=O)CSc2ccc(-c3ccc(Br)cc3)nn2)no1 | 5.3* | 7.0 | 2.6 | -0.2 | 2.7 | 0.9 | -0.2 | -0.5
O=S(=O)(Nc1cccc(-c2ccc(N3CCCCCC3)nn2)c1)c1cccc(F)c1 | 4.6* | 5.0 | 3.5 | -0.5 | 0.7 | 1.0 | 6.9* | 4.4*
O=C(Nc1ccnn1C1CCN(C(=O)c2ccc(Cl)c(F)c2)CC1)C1CCOC1 (configuration not stated) | 0.9 | 3.5 | x | -1.4 | -0.6 | -0.1 | x | x
